# In PubChem BioAssay AID1347416 (National Center for Advancing Translational Sciences (NCATS), 2020):
# The whole screen tested about 4,100 compounds, of which about 1,600 (39%) were called active. Roughly 25% stayed inconclusive and do not appear here. The call rests on the fitted dose curve; in most records, active means well fitted inhibition curve with a large enough effect; inconclusive means small, poorly fitted or top-dose-only effect; inactive means no such curve, though single readings can be large or run the other way. This is one part of the list.
# Assay: qHTS Validation assay for Inhibitors of Plasmodium falciparum Dd2 growth in vitro; further: nearly all actives have a fitted effect of over 70% in size
# Conditions: P. falciparum Dd2 in RBCs, SYBR Green growth, 72 h; series mostly up to 28.7 µM; activity change, negative = inhibition: at the top concentration
# How it was run: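 P. falciparum Dd2-infected red blood cells (2.5% hematocrit, 0.3% parasitemia) grown 72 h at 37 °C under 5% O2 with compounds in a titration, 29 uM to 0.5 nM final. Growth read as SYBR Green-1 fluorescence after ~16 h lysis; artesunate 300 nM as positive control.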
# On the % scale 0 is the no-effect control and ±100 the full control effect; potency means the concentration at half of the fitted maximal effect.
Compound,"activity change, negative = inhibition",Potency
Cn1nnnc1SCCCNCc1cccc(OCc2ccccc2)c1,–,9.44 µM (active)
C/C(Cl)=C/Cc1c(C)[nH]c2c(ccc3ccccc32)c1=O,–,0.842 µM (active)
Cc1cn2nc(C(=O)N3CCC(C(=O)NCCc4ccccc4)CC3)cc2c(=O)[nH]1,3.72% (inactive),–
CC(C)c1noc(-c2cccn3c(CNC(=O)COc4ccc(F)cc4)nnc23)n1,-0.867% (inactive),–
Cc1ccccc1OCCn1cc(C(=O)c2ccco2)c2ccccc21,–,5.31 µM (active)
CN(C)C[C@@H]1CN(C)C[C@H]1NS(=O)(=O)c1ccc(Br)cc1,–,13.3 µM (active)
COc1ccccc1NCc1cc(=O)oc2c(C)c(O)ccc12,–,5.96 µM (active)
Cc1ccc(-c2[nH]n3c(=O)c4c(nc3c2C)CCCC4)cc1,–,2.99 µM (active)
O=C(NCCc1ccncc1)c1ccc(-c2nnc3ccc(NC(=O)C4CCC4)cn23)cc1,–,2.99 µM (active)
CCc1noc(-c2cccn3c(CNC(=O)c4ccc(Cl)cc4)nnc23)n1,16.2% (inactive),–
COc1cccc(CC(=O)N2CCCC(CN3CCCC3)CC2)c1 (centres undefined),–,15 µM (active)
Cc1ccccc1NC(=O)c1c(NC(=O)c2ccco2)sc2c1CCC(C(C)(C)C)C2 (centres undefined),–,13.3 µM (active)
COc1ncccc1-c1nc(-c2c(C)noc2C)cc2c1cc(-c1ccccc1)n2C,–,13.7 µM (active)
Cc1ccc(C)c(OCCn2cc(C(=O)c3ccco3)c3ccccc32)c1,–,5.31 µM (active)
CC(C)CCN1CCC(N2CCN(S(=O)(=O)c3ccc4c(c3)CCCC4)CC2)C1=O (centres undefined),–,9.44 µM (active)
CCN(CC)CCNc1ccnc2cc(Cl)ccc12,–,0.211 µM (active)
Cc1cc(C)cc(NC(=O)NCc2c(-n3cccc3)sc3c2CCCC3)c1,36.2% (inactive),–
COc1ccccc1C(=O)N1CCC2(CC1)OC(=O)N(Cc1ccccc1C#N)C2(C)c1ccccc1 (centres undefined),–,15 µM (active)
O=C1N(c2ccccc2C(F)(F)F)O[C@@]1(c1ccccc1)C1CCCC1,–,2.99 µM (active)
COc1cc2nc(N3CCN(c4cc(C)ccc4C)CC3)nc(N)c2cc1OC,–,6.68 µM (active)
CC1CCN(c2nc3ccc(C(=O)O)cc3s2)CC1,68.3% (inactive),–
CN(C)CCNC(=O)c1cc(-c2ccccc2F)cc2c1OCCN2Cc1cccnc1,–,6.85 µM (active)
O=C1c2ccccc2C(=O)c2[nH]c(=O)[nH]c21,–,5.96 µM (active)

Compound,"activity change, negative = inhibition",Potency
CCN1CCN(c2nc(SC)nc3sc4c(c23)CC(C)(C)OC4)CC1,191% (inactive),–
CCN1CCN(Cc2ccc(NC(=O)c3cc(NC(=O)C(=O)c4c[nH]c5ccccc45)cc(OC)c3)cc2C(F)(F)F)CC1,–,0.668 µM (active)
COc1ccccc1Cc1nc2ccccc2nc1SCC(=O)NCc1ccccc1Cl,–,2.11 µM (active)
COc1ccc(CC(=O)N[C@@H]2CN(c3ccccn3)C[C@H]2CN(C)C)cc1,-20.3% (inactive),–
Cc1cccc(CN2CCCN(Cc3ccncc3)C(c3ccccc3)CC(=O)NCC2)c1 (centres undefined),–,4.22 µM (active)
CN1C2CCC1/C(=C\c1ccccc1)C(=O)/C2=C\c1ccccc1,–,2.11 µM (active)
CNC(=O)N1CCc2c(sc3ncnc(N(C)C)c23)C1,3.51% (inactive),–
O=C(NC(c1ccccc1)c1cc(Cl)c2cccnc2c1O)c1cccnc1 (centres undefined),–,7.5 µM (active)
Cc1nn2c(c1-c1ccccc1C(C)C)N(CCC(C)C)CCC2,–,2.17 µM (active)
COc1cc(C(=O)Nc2ccc3nc(N4CCN(C)CC4)cc(C)c3c2)cc(OC)c1OC,–,3.35 µM (active)
COc1ccc(S(=O)(=O)N2CCCC(Cc3noc(-c4ccncc4)n3)C2)cc1 (centres undefined),4.86% (inactive),–
CC1(CCCCN2CCOCC2)COc2ccc(C(=O)Nc3ccc4[nH]ccc4c3)cc2N1 (centres undefined),2.89% (inactive),–
COC(=O)[C@H](Cc1ccc(OC)cc1)NC(=O)[C@H]1CN(C(=O)Nc2ccccc2)CCN1C(=O)NC(C)C,-23.7% (inactive),–
O=C(CCS(=O)(=O)c1cc(Br)cc2c1N(C(=O)C1CC1)CC2)Nc1ccc(Br)cc1F,–,3.35 µM (active)
CCOc1ccc(CC(=O)N[C@@H]2CN(c3ncccn3)C[C@H]2CN(C)C)cc1,-5.61% (inactive),–
CCCC(c1nnnn1CCC(C)C)N1CCC(C(N)=O)CC1 (centres undefined),12.3% (inactive),–
CC(C)(C)c1ccc(-c2noc(-c3ncn4c3COC(c3ccc(F)cc3)C4)n2)cc1 (centres undefined),–,15 µM (active)
OCCNc1nc(Nc2ccc(Br)cc2)nc2ccccc12,–,2.66 µM (active)
Cc1nn2c(c1-c1ccccc1[S+](C)(=O)[O-])N(CCC(C)C)CCC2,–,9.68 µM (active)
COc1ccc(-c2ccc3ncc(Nc4ccnc(N5CCOCC5)c4)n3n2)cn1,–,4.85 µM (active)
NC(Cc1ccccc1)C(=O)N1CCC2(CC1)CN(C(=O)c1ccc(Cl)cc1)CCO2 (centres undefined),–,0.842 µM (active)
O=C(Nc1nc(-c2ccccn2)cs1)c1cccc(S(=O)(=O)N2CCOCC2)c1,–,5.96 µM (active)
COc1cccc(CC(=O)NCCn2ccn3nc(-c4ccc(C)cc4C)cc3c2=O)c1,-12.7% (inactive),–

Compound,"activity change, negative = inhibition",Potency
CC(=O)N1Cc2ccccc2CC2(CCN(Cc3ccccn3)CC2)C1,17.5% (inactive),–
CCN(CC)CCC(c1ccc2c(c1)OCO2)c1c(O)cc(OC)cc1OC (centres undefined),–,4.22 µM (active)
Nc1nc(-c2ccccn2)nc(N)c1Cc1ccc(Cl)cc1Cl,–,7.5 µM (active)
COc1ccc(CCNC(=O)CC(c2ccccc2OC)c2c[nH]c3ccccc23)cc1OC (centres undefined),–,13.3 µM (active)
CCCCCCC(O)(c1ccc(OC)cc1)C(CN1CCOCC1)c1ccccc1 (centres undefined),–,4.22 µM (active)
C1CCC(CNc2c3c(nc4nnnn24)CCCC3)CC1,–,13.3 µM (active)
CNC(=O)c1cc(-c2ccc([S+](C)(=O)[O-])cc2)cc2c1OCCN2Cc1cccnc1,-24.3% [at 43.1 µM] (inactive),–
Oc1ccc(CNc2ccc(C(F)(F)F)cc2Cl)c2cccnc12,–,10.6 µM (active)
CCOCCOC1CCN(S(=O)(=O)c2c(C)noc2C)CC1,11.4% (inactive),–
CCC(C)(C)n1nnnc1C(c1ccccc1OC)N1CCN(C(=O)c2ccco2)CC1 (centres undefined),–,15 µM (active)
COc1ccc(CNCc2cc3c(C(C)(C)C)nn(-c4ccccc4)c3[nH]c2=O)cc1,–,0.842 µM (active)
COc1ccc(CNC(=O)N2CCCC(CN3CCCC3)CC2)cc1 (centres undefined),-25.2% (inactive),–
CCN(CC)c1cc(C)c2cc(NC(=O)/C=C/c3cc(OC)c(OC)c(OC)c3)ccc2n1,–,4.73 µM (active)
CCCn1c(=N)c(C(=O)NC2CCCCC2)cc2c(=O)n3cc(C)ccc3nc21,-8.41% (inactive),–
O=C(Nc1cccnc1)c1cc(-c2cccnc2)nc2ccc(Br)cc12,–,2.66 µM (active)
O=C(NCc1ccco1)c1ccc2c(c1)N(Cc1ccc(F)cc1)C(=O)c1ccccc1S2(=O)=O,-17.7% (inactive),–
CCC(=O)N1CCc2cc(S(=O)(=O)CCC(=O)NCc3ccc(OC)cc3)ccc21,26.3% (inactive),–
CCOC(=O)c1ccc2c(c1)[C@@H]1C=CC[C@@H]1[C@H](c1cccc(OC)c1OC)N2,–,2.66 µM (active)
CN1C(=O)C2(CCN(C(=O)c3ccn(C(C)(C)C)c3)CC2)c2ccccc21,-35.1% (inactive),–
O=C1COc2ccc(-c3ccc(Cl)cc3)nc2CN1Cc1ccccc1,24% [at 43.1 µM] (inactive),–
CC(C)c1cc(C(=O)NC2CCN(c3ncccc3C#N)CC2)n(C)n1,5.19% (inactive),–
O=C(CN1C2=NCCCN2c2ccccc21)c1ccc(Cl)cc1Cl,–,6.68 µM (active)
C=CCN(Cc1ccccc1OCC)C(=O)c1ccc(N(C)S(C)(=O)=O)cc1,4.22% (inactive),–

Compound,"activity change, negative = inhibition",Potency
COc1ccc2c(c1)C1(Nc3ccccc3-c3nc4ccccc4n31)C(=O)N2 (centres undefined),–,0.596 µM (active)
COc1cc(O)c(C(CCN2CCOCC2)c2ccc3c(c2)OCO3)c(OC)c1 (centres undefined),–,4.22 µM (active)
Cc1sc2ncnc(NCC3(N4CCOCC4)CCCCC3)c2c1C,-18.8% (inactive),–
COc1cccc(NC(=O)N[C@H]2[C@H](O)[C@@H](Oc3ccccc3)[C@@H]3OC[C@H]2O3)c1,-19.2% [at 43.1 µM] (inactive),–
COc1ccc(-c2csc3ncnc(Cl)c23)cc1,–,4.22 µM (active)
Cn1cccc1CN1CCn2c(nnc2-c2ccccc2)C1,-6.66% [at 43.1 µM] (inactive),–
O=C(Nc1ccc(-c2csc(Nc3ccccc3)n2)cc1)c1cc([N+](=O)[O-])cc(C(F)(F)F)c1,–,2.11 µM (active)
CCCn1cc(SCC(=O)NCc2ccco2)c2ccccc21,–,8.41 µM (active)
COc1cc(C(=O)NC2CCCc3c2[nH]c2c(Cl)cccc32)cc(OC)c1OC (centres undefined),–,2.11 µM (active)
CCOC(=O)c1nnn(-c2nonc2-n2cccc2)c1CN1CCC(C(=O)OCC)CC1,–,4.73 µM (active)
CCCc1noc(-c2cccn3c(CNC(=O)c4ccccc4OCC)nnc23)n1,-8.26% (inactive),–
Cc1ccc(NC(=O)CSc2nc(-c3ccco3)cc(C(F)(F)F)n2)c(C)c1,-29% (inactive),–
COc1ccc(C(=O)c2nccc3cc(OC)c(OC)cc23)cc1OC,8.83% (inactive),–
O[C@@H]1CC(CNCc2cccc(Cl)c2)(COc2ccccc2)C[C@@H]1O (some centres undefined),–,3.85 µM (active)
CCC(Sc1nc2c(c(=O)n1CC)SC(C)C2)C(=O)OC (centres undefined),22.8% (inactive),–
COc1ccc(S(=O)(=O)N2CCN(C(=S)NC3CCCCC3)CC2)cc1,–,6.68 µM (active)
Cc1ccc(C2Cn3nnc(-c4noc(-c5n[nH]c6c5CCCC6)n4)c3CO2)cc1 (centres undefined),–,13.3 µM (active)
O=C(N/N=C(\CC(=O)c1cccs1)C(F)(F)F)c1ccncc1,13% (inactive),–
O=C(Nc1nc(-c2ccccn2)cs1)Nc1ccc(F)cc1F,–,5.31 µM (active)
CCOC(=O)c1c(S(=O)(=O)N2CCC(C(=O)Nc3ccc(OCC)cc3)CC2)c(C)n(C)c1C,0% (inactive),–
